From PubChem BioAssay (EPA / NIEHS)
Where “and” joins values, the source holds several entries; their conditions need not be identical. Equal entries are not always repeated. Some compounds were tested as several samples or in several runs, with calls that do not always agree. Calls of active or inactive are those of the source. Rule for the calls: active = hit-call score of the fitted dose curve at least 0.9, where 1 is the maximum; inactive = score below 0.9.

How the values were obtained:
[1] = read-out: Thrombomodulin, THBD (gene 7056); experiment: BSK_CASM3C_Thrombomodulin: BioMAP Diversity Plus: CASM3C Assay for Thrombomodulin Biomarker Activity (AID 2283051); conditions: primary human coronary artery smooth muscle cells; actives raise or lower the signal;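 note: thrombomodulin protein level measured by ELISA 24 h after dosing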
[2] = read-out: Tissue Factor, F3 (gene 2152); experiment: BSK_CASM3C_TissueFactor: BioMAP Diversity Plus: CASM3C Assay for Tissue Factor Biomarker Activity (AID 2283052); conditions: primary human coronary artery smooth muscle cells; actives raise or lower the signal;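 note: cell surface tissue factor protein level read by ELISA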
[3] = read-out: Urokinase-type plasminogen activator receptor (uPAR), PLAUR (gene 5329); experiment: BSK_CASM3C_uPAR: BioMAP Diversity Plus: CASM3C Assay for Urokinase-type plasminogen activator receptor (uPAR) Biomarker Activity (AID 2283054); conditions: primary human coronary artery smooth muscle cells; actives raise or lower the signal;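 note: cell-surface uPAR protein level quantified by ELISA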
[4] = read-out: Vascular cell adhesion molecule 1 (VCAM1), VCAM1 (gene 7412); experiment: BSK_CASM3C_VCAM1: BioMAP Diversity Plus: CASM3C Assay for Vascular cell adhesion molecule 1 (VCAM1) Biomarker Activity (AID 2283055); conditions: primary human coronary artery smooth muscle cells; actives raise or lower the signal;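 note: VCAM-1 protein level quantified by ELISA on the cells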
[5] = read-out: Collagen III, COL3A1 (gene 1281); experiment: BSK_hDFCGF_CollagenIII: BioMAP Diversity Plus: hDFCGF Assay for Collagen III Biomarker Activity (AID 2283056); conditions: primary human foreskin fibroblasts; actives raise or lower the signal
How it was run: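 Human foreskin primary fibroblasts were exposed to test chemicals for 24 h, after which collagen III was quantified by ELISA. Activity was fitted bidirectionally against DMSO as negative control and baseline.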

[6] = read-out: Epidermal growth factor receptor (EGFR), EGFR (gene 1956); experiment: BSK_hDFCGF_EGFR: BioMAP Diversity Plus: hDFCGF Assay for Epidermal growth factor receptor (EGFR) Biomarker Activity (AID 2283057); conditions: primary human foreskin fibroblasts; actives raise or lower the signal
How it was run: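 EGFR levels by ELISA in human dermal fibroblast cultures, 24 h post-treatment, fitted bidirectionally versus DMSO. Parallel wells stained with sulforhodamine B to detect overt cytotoxicity.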

[7] = BSK_hDFCGF_Proliferation: Cell Proliferation Assessment in the BioMAP Diversity Plus: hDFCGF Assay (AID 2283059); conditions: primary human foreskin fibroblasts;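 note: curves fitted for both rise and fall of signal versus DMSO baseline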
How it was run: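 This proliferation readout used SRB total-protein staining of human foreskin fibroblasts […], normalized to DMSO with bidirectional curve fitting.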

[8] = read-out: Macrophage colony-stimulating factor (MCSF), CSF1 (gene 1435); experiment: BSK_hDFCGF_MCSF: BioMAP Diversity Plus: hDFCGF Assay for Macrophage colony-stimulating factor (MCSF) Biomarker Activity (AID 2283060); conditions: primary human foreskin fibroblasts; actives raise or lower the signal
How it was run: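 Human foreskin primary fibroblasts were treated with test chemical for 24 h, and M-CSF was then measured by ELISA. Data were fitted bidirectionally against DMSO as the negative control and activity baseline.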

[9] = BSK_hDFCGF_SRB: Viability Assessment in the BioMAP Diversity Plus: hDFCGF Assay (AID 2283061); conditions: primary human foreskin fibroblasts;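 note: cells exposed to compound for 24 h before the read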
How it was run: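 Human foreskin primary fibroblasts were treated with compound and assessed 24 h after dosing. Total protein was measured by sulforhodamine B staining (0.1% SRB after 10% TCA fixation, 560 nm read) as a cytotoxicity marker, with bidirectional fitting against DMSO baseline.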

[10] = read-out: TIMP metallopeptidase inhibitor 1 (TIMP1), TIMP1 (gene 7076); experiment: BSK_hDFCGF_TIMP1: BioMAP Diversity Plus: hDFCGF Assay for TIMP metallopeptidase inhibitor 1 (TIMP1) Biomarker Activity (AID 2283062); conditions: primary human foreskin fibroblasts; actives raise or lower the signal
How it was run: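 Primary human foreskin fibroblasts in the hDFCGF system were dosed with compound for 24 h, then TIMP-1 was measured by ELISA. Activity was fitted bidirectionally relative to DMSO control; parallel SRB staining assessed cytotoxicity.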

[11] = read-out: Monokine induced gamma interferon (MIG), CXCL9 (gene 4283); experiment: BSK_hDFCGF_MIG: BioMAP Diversity Plus: hDFCGF Assay for Monokine induced gamma interferon (MIG) Biomarker Activity (AID 2283063); conditions: primary human foreskin fibroblasts; actives raise or lower the signal
How it was run: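 ELISA read-out of MIG from primary human dermal fibroblasts 24 h post-dosing. Gain or loss of signal fitted bidirectionally, DMSO as baseline.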

[12] = read-out: Matrix Metallopeptidase 1 (MMP1), MMP1 (gene 4312); experiment: BSK_hDFCGF_MMP1: BioMAP Diversity Plus: hDFCGF Assay for Matrix Metallopeptidase 1 (MMP1) Biomarker Activity (AID 2283064); conditions: primary human foreskin fibroblasts; actives raise or lower the signal
How it was run: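 Human foreskin fibroblasts exposed to chemical for 24 h; MMP1 detected by ELISA, with DMSO as baseline for bidirectional fitting.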

[13] = read-out: Vascular cell adhesion molecule 1 (VCAM1), VCAM1 (gene 7412); experiment: BSK_hDFCGF_VCAM1: BioMAP Diversity Plus: hDFCGF Assay for Vascular cell adhesion molecule 1 (VCAM1) Biomarker Activity (AID 2283065); conditions: primary human foreskin fibroblasts; actives raise or lower the signal;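 for AC50: VCAM-1 protein level quantified by ELISA after 24 h chemical exposure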
How it was run: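 Primary human foreskin fibroblasts (hDFCGF system) were dosed with chemical and VCAM-1 was measured by ELISA 24 h later. Bidirectional curve fitting used DMSO as negative control and activity baseline.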

[14] = read-out: Plasminogen activator inhibitor-1 (PAI1), SERPINE1 (gene 5054); experiment: BSK_hDFCGF_PAI1: BioMAP Diversity Plus: hDFCGF Assay for Plasminogen activator inhibitor-1 (PAI1) Biomarker Activity (AID 2283066); conditions: primary human foreskin fibroblasts; actives raise or lower the signal
How it was run: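 PAI-1 levels in human dermal foreskin fibroblasts were quantified by ELISA 24 h after dosing, with gain or loss analysed against DMSO. Overt cytotoxicity was checked by sulforhodamine B total-protein staining in parallel cultures.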

[15] = read-out: Intercellular Adhesion Molecule 1 (ICAM1), ICAM1 (gene 3383); experiment: BSK_KF3CT_ICAM1: BioMAP Diversity Plus: KF3CT Assay for Intercellular Adhesion Molecule 1 (ICAM1) Biomarker Activity (AID 2283067); conditions: primary human keratinocytes with fibroblasts; actives raise or lower the signal
How it was run: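 Human keratinocyte plus foreskin fibroblast primary co-culture was exposed to chemical for 24 h. ICAM-1 was then quantified by ELISA, and the data were fit bidirectionally against DMSO as the negative control and baseline.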

[16] = read-out: Interferon-gamma inducible Protein 10 (IP10), CXCL10 (gene 3627); experiment: BSK_KF3CT_IP10: BioMAP Diversity Plus: KF3CT Assay for Interferon-gamma inducible Protein 10 (IP10) Biomarker Activity (AID 2283068); conditions: primary human keratinocytes with fibroblasts; actives raise or lower the signal
How it was run: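 Signal is secreted/surface IP-10 by ELISA in a human primary skin co-culture of keratinocytes and foreskin fibroblasts, taken 24 h post-dosing; DMSO served as negative control.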

[17] = BSK_KF3CT_SRB: Viability Assessment in the BioMAP Diversity Plus: KF3CT Assay (AID 2283069); conditions: primary human keratinocytes with fibroblasts;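 note: fitted for both signal gain and loss against DMSO baseline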
How it was run: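 Overt cytotoxicity is assessed as total protein by sulforhodamine B staining in parallel human skin co-cultures at 24 h after dosing. DMSO serves as negative control and baseline.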

[18] = read-out: Interleukin-1 alpha (IL1a), IL1A (gene 3552); experiment: BSK_KF3CT_IL1a: BioMAP Diversity Plus: KF3CT Assay for Interleukin-1 alpha (IL1a) Biomarker Activity (AID 2283070); conditions: primary human keratinocytes with fibroblasts; actives raise or lower the signal
How it was run: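 Readout is IL-1a level by ELISA, compared bidirectionally with DMSO as baseline. Cells: human keratinocytes co-cultured with foreskin fibroblasts, harvested 24 h post-dose.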

[19] = read-out: Interleukin-8 (IL8), CXCL8 (gene 3576); experiment: BSK_hDFCGF_IL8: BioMAP Diversity Plus: hDFCGF Assay for Interleukin-8 (IL8) Biomarker Activity (AID 2283058); conditions: primary human foreskin fibroblasts; actives raise or lower the signal
How it was run: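 hDFCGF human dermal fibroblasts; 24 h chemical exposure; IL-8 by ELISA; bidirectional curve fit vs DMSO baseline; gain or loss of signal scored.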

Measured: AC50

OCC(F)(F)C(F)(F)C(F)(F)CO
inactive: [1] | [2] | [3] | [4] | [5] | [6] | [7] | [8] | [9] | [10] | [11] | [12] | [13] | [14] | [15] | [16] | [17] | [18]

O=S(=O)(O)CCC(F)(F)C(F)(F)C(F)(F)C(F)(F)C(F)(F)C(F)(F)C(F)(F)C(F)(F)F
inactive: [1] | [2] | [3] | [4] | [6] | [7] | [8] | [10] | [11] | [12] | [13] | [14] | [15] | [16] | [17] | [18]
active: [9] 54.3 µM and 24.7 µM | [12] 30 µM | [18] 7.84 µM

CCN(CC)c1ccc(C=O)cc1
active: [2] 5.46 µM
inactive: [1] | [3] | [4] | [6] | [7] | [8] | [9] | [10] | [11] | [12] | [13] | [14] | [15] | [16] | [17] | [18]

FC(F)(F)C(F)(F)C(F)(F)C(F)(F)C(F)(F)C(F)(F)C(F)(F)CCI
active: [7] 1.78 µM and 1.25 µM | [8] 1.47 µM | [11] 3.33 µM
inactive: [1] | [2] | [3] | [4] | [6] | [8] | [9] | [10] | [11] | [12] | [13] | [14] | [15] | [16] | [17] | [18]

Nc1cc([N+](=O)[O-])cc(Cl)c1O
inactive: [1] | [2] | [3] | [4] | [5] | [6] | [7] | [8] | [9] | [10] | [11] | [12] | [13] | [14] | [15] | [16] | [17] | [18]

OCC(F)(F)C(F)(F)C(F)(F)C(F)(F)C(F)(F)C(F)(F)CO
inactive: [1] | [2] | [3] | [4] | [5] | [6] | [19] | [7] | [8] | [9] | [10] | [11] | [12] | [13] | [14] | [15] | [16] | [17] | [18]

CCN(CC)c1ccc(N=Nc2ccccc2)cc1
inactive: [2] | [3] | [6] | [19] | [8] | [9] | [10] | [11] | [14] | [15] | [16] | [17] | [18]
active: [1] 11.3 µM | [4] 3.04 µM | [7] 8.62 µM | [13] 20 µM

O=C(O)C(F)(F)C(F)(F)C(F)(F)C(F)(F)C(F)(F)C(F)(F)C(F)F
inactive: [1] | [2] | [3] | [4] | [6] | [19] | [7] | [8] | [9] | [10] | [11] | [12] | [13] | [14] | [15] | [16] | [17] | [18]
active: [6] 30 µM and 1.81 µM | [10] 0.223 µM

FC(F)(F)C(F)(F)C(F)(F)C(F)(F)C(F)(F)C(F)(F)CC[Si](Cl)(Cl)Cl
inactive: [1] | [2] | [3] | [4] | [6] | [7] | [8] | [9] | [10] | [11] | [12] | [13] | [14] | [15] | [16] | [17] | [18]

CC(C)CCCC(C)CCO (stereo not drawn)
inactive: [1] | [6] | [8] | [9] | [10] | [11] | [12] | [13] | [14]
active: [2] 29.9 µM | [3] 31.3 µM | [4] 31.9 µM | [7] 32.8 µM | [15] 36.5 µM | [16] 35.6 µM | [17] 34.4 µM | [18] 34.4 µM

CO[Si](C)(CCC(F)(F)C(F)(F)C(F)(F)C(F)(F)C(F)(F)C(F)(F)F)OC
inactive: [1] | [2] | [3] | [4] | [5] | [6] | [7] | [8] | [9] | [10] | [11] | [12] | [13] | [14] | [15] | [16] | [17] | [18]

Cc1cnccn1
inactive: [1] | [2] | [3] | [4] | [6] | [7] | [8] | [9] | [10] | [11] | [12] | [13] | [14] | [15] | [16] | [17] | [18]

NC(=O)C(F)(F)C(F)(F)C(F)(F)C(F)F
inactive: [1] | [2] | [3] | [4] | [6] | [7] | [8] | [9] | [10] | [11] | [12] | [13] | [14] | [15] | [16] | [17] | [18]
